Seven compounds from PubChem BioAssay AID1900 (Broad Institute, 2009) can be followed below.

SMILES strings stand for the structures. In all, about 3,200 compounds went through this assay and about 2,900 (91%) were called active.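 The calls were made as follows: active = fitted half-maximal effect concentration at most a set number of log units above the top dose; inactive = fitted half-maximal concentration further above the top dose.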 So high a share suggests a set chosen from earlier hits. The list shows a part of the results. Measured potencies and affinities stand elsewhere.

This assay is described as follows: Streptococcus pyogenes SK(-)GAS viability under kanamycin – luminescence, BacTiterGlo, confirmation, counter-screen for streptokinase expression inhibitor project, dose response (AID 1900). The settings on record: 6 h; at 15 µM (top of the series). For orientation: Counterscreens check selectivity or assay interference.
On to `N#C/C(=C\c1ccc(/C=C(/C#N)c2nn(CCO)c(N)c2C#N)cc1)c1nn(CCO)c(N)c1C#N`, for which the activity change, negative = inhibition was -56% (active).
Regarding `O=C(Nc1ccccc1Sc1ccccc1)c1ccccc1F`, the activity change, negative = inhibition is -63% (active).
In the case of `COc1cccc2sc(Nc3nnc(-c4ccccc4Cl)o3)nc12`, the activity change, negative = inhibition was -41.8% (active).
On to `O=C(Nc1cccc(-c2nc3ccccc3[nH]2)c1)c1ccc(C(=O)Nc2cccc(-c3nc4ccccc4[nH]3)c2)cc1`, for which the activity change, negative = inhibition was -32.9% (active).
Regarding `FC(F)Oc1ccccc1C1CC(c2ccc(Br)s2)Nc2ncnn21` (configuration not stated), the activity change, negative = inhibition is -52.4% (active).
As to `COc1ccccc1N=c1oc2cc(O)ccc2cc1C(N)=O`, the activity change, negative = inhibition is -48.9% (active).
With `CC(C)(C)c1csc(NNC(=O)c2ccc(Br)cc2)n1`, the activity change, negative = inhibition is -78.7% (active).
